Assay outcomes deposited in PubChem BioAssay by National Center for Advancing Translational Sciences (NCATS).
LmPK inhibitor: qHTS Assay for Inhibitors of Leishmania Mexicana Pyruvate Kinase (LmPK); purified LmPK, Kinase-Glo ATP luminescence, 1 h; Potency, µM (titrated, usually from 57.5 µM), usual class: inhibitors; AID 1721, 2009; hit rate 0.37% among 290,000
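ATP generated from ADP (0.1 mM) and PEP (0.5 mM) by 0.1 nM LmPK over 1 h at room temperature (pH 7.2 imidazole buffer) was detected by coupled luciferase luminescence. Values were normalized to uninhibited and no-enzyme wells.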
Giardia FBPA inh: qHTS Assay for Inhibitors of Fructose-1,6-bisphosphate Aldolase from Giardia Lamblia | A8B2U2 | purified Giardia FBPA | Potency, µM (top dose mostly 59.6 µM), hits mostly inhibitors | hit rate 0.71% among 290,000 | AID 2451, 2010; note: nearly all actives have a fitted effect of over 55% in size
Target sequence (A8B2U2 whole entry, looked up): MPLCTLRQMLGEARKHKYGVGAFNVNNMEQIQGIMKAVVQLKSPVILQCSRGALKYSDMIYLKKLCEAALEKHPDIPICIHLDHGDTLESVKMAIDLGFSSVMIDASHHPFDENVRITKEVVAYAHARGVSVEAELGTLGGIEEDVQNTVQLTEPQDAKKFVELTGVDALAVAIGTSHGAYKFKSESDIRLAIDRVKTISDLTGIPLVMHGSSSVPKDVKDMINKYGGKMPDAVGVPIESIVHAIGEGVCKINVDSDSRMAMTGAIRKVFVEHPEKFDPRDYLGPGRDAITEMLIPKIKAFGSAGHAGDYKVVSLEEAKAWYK
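40 nM FBPA preincubated 10 min at RT with compound (up to 57.5 uM final), then substrate plus GAPDH/TPI/NAD/arsenate coupling and diaphorase/resazurin added. Fluorescence read after 20 min at RT, 525/598 nm.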
Sm TGR inh: qHTS Assay for the Inhibitors of Schistosoma Mansoni Peroxiredoxins; purified TGR, DTNB reduction, TNB absorbance 405 nm; Potency, µM (top dose mostly 114 µM), most hits filed as inhibitors; hit rate 3% among 360,000; note: nearly all actives have a fitted effect of over 60% in size
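First, TGR (20 nM dispensed) and NADPH were mixed with compound. Second, a 15 min room-temperature incubation followed. Third, further NADPH and then DTNB were added to start the reaction. Finally, TNB absorbance was monitored kinetically.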
TbPYK inhibitor: qHTS of Trypanosoma Brucei Inhibitors; TbPYK enzyme, Kinase-Glo Plus ATP luminescence, 45 min; hit rate 0.12% among 410,000; Potency, µM (highest dose often 76.8 µM), hits mostly inhibitors; note: nearly all actives have a fitted effect of over 50% in size
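Quantitative HTS: titrated library compounds versus trypanosomal pyruvate kinase in TEA buffer (pH 7.2) containing KCl, MgCl2, BSA and Tween-20. Reactions were initiated with ADP, 130 uM final. Kinase-Glo Plus luminescence was read after 45 min at RT.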
RE007 growth inh: qHTS Assay for Inhibitors of the HIV-1 protein Vpr; S. pombe RE007 Vpr strain, BacTiter-Glo ATP luminescence, 24 h; hit rate 0.21% among 360,000; AID 651644, 2012; Potency, µM (top dose mostly 92.2 µM), most hits filed as inhibitors; active = well fitted falling curve with a large enough effect; inconclusive = small, poorly fitted or top-dose-only effect; inactive = no such curve, though single readings can be large or run the other way; note: nearly all actives have a fitted effect of over 50% in size
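Fission yeast RE007 carrying one integrated HIV-1 vpr copy, seeded at OD 0.01 in PMG+AL medium with 23 nL pinned compound. Grown 24 h at 30 degrees; viability read by BacTiter-Glo luminescence after 5 min.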
Large screens that a line does not name were inactive. Shown are actives, neighbours in structure and some others; about 3.3% of the full set was active somewhere. Unless noted, calls come from the whole dose curve; as a rule, active = well fitted curve in the direction sought with a large enough effect; inconclusive = small, poorly fitted or top-dose-only effect, or another doubt; inactive = no such curve, though single readings can be large; an effect the other way counts as inactive or inconclusive.

CNC[C@H](O)c1ccc(O)c(O)c1	Giardia FBPA inh 18µM, Sm TGR inh 14µM
O=C(O)c1ccccc1-c1ccc(C=C2C(=O)N(c3ccccc3)C(=S)N(c3ccccc3)C2=O)o1	Sm TGR inh 8.9µM, TbPYK inhibitor inconclusive
O=C(NNC(=O)c1cnccn1)c1cccc([N+](=O)[O-])c1	none
CC(=O)NCCc1ccc(S(=O)(=O)N2CCN(c3nc(-c4ccccc4)c(C)s3)CC2)cc1	none
O=C(N/N=C/c1cc(Br)cs1)c1c[nH]c2ccccc12	none
COc1ccc(CC(=O)Nc2ccc(OC)nc2)cc1	none
O=C(O)CCC(=O)CCC(=O)c1ccc(Cl)cc1	Sm TGR inh 28µM
Cc1ccc(-n2c(C)cc(C=C3C(=O)N(C)C(=O)N(C)C3=O)c2C)cc1	none (no result: LmPK inhibitor, Giardia FBPA inh, Sm TGR inh)
C=CCOc1c2ccc(C(=O)NCc3ccccc3OC)cc2nn1C	none
Cc1ccc(N=Cc2c(O)c3ccccc3oc2=O)c(C)c1	none
COc1cccc(CNC(=O)CC2C(=O)NCCN2CCCc2ccccc2)c1 (stereo unspecified)	none
Cc1ccc(NC(=O)c2ccccc2)cc1-n1cnnn1	Sm TGR inh 20µM
CCC1CCCCN1S(=O)(=O)c1ccc(NC(=O)c2nc(S(C)(=O)=O)ncc2Cl)cc1 (stereo unspecified)	Sm TGR inh 2µM
O=C(c1ccccc1)c1cc(F)c(N2CCOCC2)cc1Cl	RE007 growth inh 40µM
C#CCOCCOCCOCCNc1nc(N2CCN(C(=O)CCCCCCCCCCNC(=O)[C@H]([C@@H](C)CC)n3cc(CCCCN=C(N)N)nn3)CC2)nc(N2CCN(C(=O)CCCCCCCCCCNC(=O)[C@H]([C@@H](C)CC)n3cc(CCCCN=C(N)N)nn3)CC2)n1	Sm TGR inh 40µM (no result: LmPK inhibitor, Giardia FBPA inh, TbPYK inhibitor, RE007 growth inh)
Cc1ccc(CNC(=O)CCCOc2cc(=O)n(C)c3ccccc23)o1	Sm TGR inh 13µM
CN(C(=O)c1ccco1)c1nnc(C23CC4CC(CC(C4)C2)C3)s1	none
O=C(Cn1ncc2c1-c1ccccc1OC2)N1CCN(c2ccccc2F)CC1	none (no result: LmPK inhibitor, Giardia FBPA inh, RE007 growth inh)
CN(C)CCCN(CCCNC(=O)/C=N/O)Cc1ccccc1	none
O=C1NCCN(Cc2ccc(Cl)c(F)c2)C1CC(=O)N1CCc2ccccc2C1 (stereo unspecified)	Sm TGR inh 20µM
COc1ccc(-c2sc(NC(=O)c3ccc(C)cc3)nc2-c2ccc([N+](=O)[O-])cc2)cc1	none
COc1ccc(C2C3=C(CC(C)(C)CC3=O)Nc3c2c(=O)[nH]c(=O)n3Cc2ccccc2)cc1OC (stereo unspecified)	none
Cc1c(Cl)c(-c2n[nH]c(=S)n2-c2ccccc2)nn1C	TbPYK inhibitor 2.8µM
Cc1c(Br)c([N+](=O)[O-])nn1CC(=O)Nc1ccc(CC#N)cc1	none (no result: TbPYK inhibitor, RE007 growth inh)
Cc1ccc(CS(=O)(=O)c2ccc(C(=O)N3CCN(c4ccccn4)CC3)cc2[N+](=O)[O-])cc1	Sm TGR inh 32µM
C#CCOCCOCCOCCNc1nc(N2CCN(C(=O)[C@H](CCCCN)n3cc(C(N)[C@H](C)CC)nn3)CC2)nc(N2CCN(C(=O)[C@H](CCC(=O)O)n3cc(C(N)[C@H](C)CC)nn3)CC2)n1 (stereo partly specified)	Sm TGR inh 16µM
O=C(O)c1cccc(-n2cccc2/C=C/[N+](=O)[O-])c1	Giardia FBPA inh inconclusive, Sm TGR inh 4.47µM, TbPYK inhibitor inconclusive
Cc1ccc(S(=O)(=O)CCC(=O)NCc2ccco2)cc1	Sm TGR inh 40µM
Cc1ccc2c(c1)-c1onc(C(=O)N3CCN(c4cccc(C)c4C)CC3)c1CO2	none (no result: LmPK inhibitor, Giardia FBPA inh, RE007 growth inh)
O=C(/C=C/c1ccco1)N(Cc1ccc(Cl)cc1)C1CCS(=O)(=O)C1 (stereo unspecified)	Sm TGR inh 3.2µM
COc1ccc(NC(=O)c2ccc(-n3c(C)ccc3C)cc2)c(OC)c1	Sm TGR inh 28µM
CCS(=O)(=O)c1ncc(Cl)c(C(=O)Nc2ccc(C)cc2)n1	Sm TGR inh 6.3µM
O=[N+]([O-])c1ccc(/C=N/n2cnc3ccccc32)s1	RE007 growth inh 10µM
COc1ccc(CC(=O)NNC(=S)NC(=O)c2cccnc2)cc1	Giardia FBPA inh inconclusive
CCn1c(=O)cc(OCC(=O)NCc2ccc(C)o2)c2ccccc21	Sm TGR inh 35µM
Cc1cc(=O)oc2cc(OCC(=O)OCC(=O)Nc3ccc4ccccc4c3)ccc12	none
O=C(CCS(=O)(=O)c1ccccc1)N(CCCN1CCOCC1)c1nc2ccccc2s1	Sm TGR inh 2.5µM (no result: LmPK inhibitor, Giardia FBPA inh)
CCC1c2ccc(C)n2CCN1C(=O)Nc1ccccc1OC (stereo unspecified)	Giardia FBPA inh inconclusive, Sm TGR inh 25µM
COc1ccccc1CN1COc2ccc3c(C)cc(=O)oc3c2C1	none (no result: LmPK inhibitor, Giardia FBPA inh, RE007 growth inh)
CCOc1ccc(N2C(=O)/C(=C/c3ccco3)C(=O)NC2=S)cc1	Sm TGR inh 22µM, TbPYK inhibitor inconclusive
S=C(NCCc1ccccc1)Nc1ccc(Nc2ccccc2)cc1	none
O=C(NCc1ccco1)C(c1cccs1)N(C(=O)C1COc2ccccc2O1)c1cccc(O)c1 (stereo unspecified)	Sm TGR inh 35µM
Cc1ccc(-n2nnnc2SCC(=O)N2CC(=O)Nc3ccccc32)cc1	Sm TGR inh 45µM
CCOc1ccc(N2Cc3ccccc3C2)cc1	Giardia FBPA inh inconclusive, Sm TGR inh 56µM
Cc1c(Cl)cccc1NC(CC(=O)c1ccccc1)C(=O)OCC(=O)c1cccs1 (stereo unspecified)	Sm TGR inh 8.9µM, RE007 growth inh inconclusive
COc1cccc(S(=O)(=O)NCc2ccc(C(=O)NCc3ccco3)cc2)c1	Sm TGR inh 28µM
O=S(=O)(c1ccc(=S)[nH]c1)N1CCOCC1	TbPYK inhibitor 7.9µM (no result: LmPK inhibitor, Giardia FBPA inh)
OCc1ccccc1N=c1ssnc1Cl	Sm TGR inh inconclusive (no result: TbPYK inhibitor, RE007 growth inh)
Cc1cc(CN2CCCC(CNC(=O)c3ccc(F)cc3)C2)cc(C)c1O (stereo unspecified)	Sm TGR inh 35µM
Clc1nnc2c3ccccc3ccn12	none (no result: LmPK inhibitor, Giardia FBPA inh, Sm TGR inh)
O=C(O)CCc1ccc(-c2ccc(Cl)cc2)n1CC(=O)O	Giardia FBPA inh inconclusive, Sm TGR inh 45µM
CC(CNC(=O)CC[C@H]1O[C@@H](n2ccc(=O)[nH]c2=O)[C@H](O)[C@@H]1O)c1ccccc1 (stereo partly specified)	none (no result: LmPK inhibitor, Giardia FBPA inh, Sm TGR inh)
CCCOc1ccc(/C=N/NC(=O)c2nnn(-c3nonc3N)c2-c2cccs2)cc1OC	none (no result: Giardia FBPA inh)
COc1cc(/C=N/N2C(=O)CSC2=S)cc(Br)c1O	Sm TGR inh 13µM, RE007 growth inh inconclusive
CCOC(=O)C1=C(O)c2ccccc2C(=O)/C1=C\c1ccc(C)cc1	Giardia FBPA inh inconclusive, Sm TGR inh 3.5µM, TbPYK inhibitor inconclusive, RE007 growth inh inconclusive
